Molecules are shown by their SMILES. Active and inactive are the calls of the source. The call rests on the fitted dose curve; in most records, active means well fitted activation curve with a large enough effect; inconclusive means small, poorly fitted or top-dose-only effect; inactive means flat fitted curve, though single readings scatter.

The experiment can be described thus: Cellular Toxicity (caspase-3) SK-N-SH (AID 661). Particulars: SK-N-SH caspase-3 activation, qHTS, DMSO as zero, staurosporine as full; series mostly up to 91.7 µM. The text has this:
NIH Chemical Genomics Center [NCGC]
NIH Molecular Libraries Screening Centers Network [MLSCN]
National Institutes of Environmental Health Sciences [NIEHS]
National Toxicology Program [NTP]
We have developed a 1536-well cell-based assay for quantitative high throughput screening (qHTS) against a number of cell lines to determine in vitro caspase 3/7 activity of small molecules. This particular assay uses the SK-N-SH cell line which is derived from human neuroblastoma.
NCGC Assay Protocol Summary:
The Caspase-Glo 3/7 assay (Promega) is a homogeneous method to measure caspase-3 and caspase-7 activities in cultured cells. The quantitation of caspase 3/7 activity is based on the cleavage of a peptide-aminoluciferin substrate. After caspase cleaves the substrate the free aminoluciferin is liberated and serves as the substrate of luciferase, which generates the light. The luminescent signal is proportional to amount of caspase 3/7 activity present.
Using the Caspase-Glo 3/7 assay, the amount of caspase 3/7 activity was measured in the SK-N-SH cell line with complete culture medium following compound treatment for 16 hours. The assay was performed in opaque white 1536-well plates. In the screen, tamoxifen and staurosporine were used as positive controls. Library compounds were measured for their ability to cause the activation of caspase 3/7 in the cell line, as reflected by an increase in luminescence signal, in a concentration-dependent manner. Data were normalized to the controls for basal activity (DMSO only) and 100% stimulation (10 uM staurosporine). AC50 values were determined from concentration-response data modeled with the standard Hill equation.
qHTS protocol for caspase 3/7 assay in SK-N-SH cells
[Step] [Parameter] [Value] [Description]
1. Reagent; 5 uL; 1500 SK-N-SH cells/well
2. Time; 5 hr; 37 °C incubation
4. Controls; 23 nL; Tamoxifen 0.23 uM to 100 uM & staurosporine 1.4 pM to 100 uM
5. Time; 16 hr; 37 °C incubation
6. Reagent; 5 uL; Caspase-Glo 3/7 reagent
7. Time; 1 hr; Room Temperature
8. Detection; Luminescence; Viewlux plate reader
Keywords: caspase 3/7, apoptosis, SK-N-SH cell line, luminescence, NTPHTS, NTPHTS_NCGC, NIEHS, EPA, DSSTox, MLSMR, MLSCN, NIH Roadmap, qHTS, NCGC
(In general: qHTS replaces the single test concentration by a dilution series.)
With `CCC(C)(C)c1ccc(O)cc1`, the outcome was inactive.
Next, `COc1cc(OC)c(OC)cc1C=O`: “inactive”.
The result for `CC(C)c1cccc(C(C)C)c1O` reads “inactive”; that for `CN1C[C@H](C(=O)N[C@]2(C)O[C@@]3(O)[C@@H]4CCCN4C(=O)[C@H](Cc4ccccc4)N3C2=O)C=C2c3cccc4[nH]cc(c34)C[C@H]21`, “inactive”; that for `NCCc1ccc(O)cc1`, “inactive”.
Next, `C[C@]12CCC(=O)C=C1CC[C@@H]1[C@@H]2CC[C@]2(C)C(=O)CC[C@@H]12`: “inactive”; `Oc1ccc(Cl)cc1`: “inactive”; `CCOC(=O)CC(SP(=S)(OC)OC)C(=O)OCC` (stereo not drawn): “inactive”.
Consider `COC(=O)C(c1ccccc1)C1CCCCN1` (stereo not drawn), for which the call was inactive.
Next, `C[C@]1(O)CC[C@H]2[C@@H]3CCC4=CC(=O)CC[C@]4(C)[C@@]3(F)[C@@H](O)C[C@@]21C`: “inactive”; `COP(=S)(OC)Oc1ccc(SC)c(C)c1`: “inactive”.
Next, `Nc1ccccc1C(=O)O`: “inactive”; `O=P1(N(CCCl)CCCl)NCCCO1` (stereo not drawn): “inactive”.
Next, `CCCC(C)(COC(N)=O)COC(N)=O`: “inactive”.
Consider `CC(C)NC(C)C`, for which the call was inactive.
The result for `C[C@]12CCC(=O)C=C1CC[C@@H]1[C@@H]2CC[C@@]2(C)[C@H]1CC[C@]2(C)O` reads “inactive”; that for `Nc1ccccc1`, “inactive”; that for `Clc1ccc(C(c2ccc(Cl)cc2)C(Cl)(Cl)Cl)cc1`, “inactive”.
